# In PubChem BioAssay (NCI):
# Compounds without any hit were thinned out: in the full panel of roughly 79,000, 15% have a hit. Active and inactive are the calls of the source. Rule as the data show it: active = growth inhibition above about 70%; inactive = the rest.
# Assay: NCI Yeast Anticancer Drug Screen. Data for the cln2 rad14 strain (AID 165);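 also: 0% = growth equal to vehicle treated cultures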
# Settings: S. cerevisiae cln2 rad14 strain, at 5.0 µM (retest, dose inferred, filed as 0.5), hits give high values
# Method in brief: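 Strain: cln2 rad14 yeast, altered in cell cycle control and DNA damage repair. Read-out: growth inhibition vs vehicle.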
row,SMILES,growth inhibition
1,c1ccc2nc3ccccc3nc2c1,2% (inactive)
2,O=C(NCCCl)Nc1c2ccccc2nc2ccccc12,16% (inactive)
3,CC1=C2CCC3C(CCC4(C)C(C(C)CCCC(C)C)CCC34)C2(C)CCC1=O (stereo not drawn),6% (inactive)
4,Cc1cccc(Cl)c1NC(=O)/C=C/c1ccccc1,29% (inactive)
5,O=C1/C(=C/c2ccc(Cl)cc2)CSC/C1=C\c1ccc(Cl)cc1,18% (inactive)
6,CCOC(=O)c1c(N)sc2c1CCCCC2,-53% (inactive)
7,CC(C)NC(=O)O/N=C1\CCC2[C@@H]3CC=C4C[C@@H](OC(=O)NC(C)C)CC[C@]4(C)C3CC[C@]12C (stereo partly drawn),95% (active)
8,COc1ccc2c(c1)c(=O)c1c(NCCN(C)C)ccc3nnn2c31,-13% (inactive)
9,CCCC(=O)N(C(=O)CCC)C1=C(Cl)C(=O)c2ccccc2C1=O,33% (inactive)
10,CN(C)C1C=CCC(c2ccccc2)C1[N+](=O)[O-] (stereo not drawn),5% (inactive)
11,CC(=O)NC1C(=O)CC(c2ccccc2)N(C)C1c1ccccc1 (stereo not drawn),4% (inactive)
12,CCCCC#CCCOC(=O)C#CCCCC,8% (inactive)
13,CC1C[C@]2(C)C(=S)Nc3ccccc3[C@@H]2Nc2ccccc21 (stereo partly drawn),26% (inactive)
14,O=[N+]([O-])/C=C/c1c[nH]c2c1ccc1ccccc12,30% (inactive)
15,CCC[CH2][Sn]([S][Sn]([CH2]CCC)([c]1ccccc1)[c]1ccccc1)([c]1ccccc1)[c]1ccccc1,97% (active)
16,CCN(CC)CCCCNc1ccc(Cl)cc1,2% (inactive)
17,C[n+]1c(/C=C\c2ccccc2)sc2ccccc21,19% (inactive)
18,Cc1nnc2nc3c(nn12)c1ccccc1n3C,-60% (inactive)
19,CS(=O)c1cc(=O)c2ccccc2s1 (stereo not drawn),10% (inactive)
20,COC(=O)C1=C(C)NC(C)=C(C(=O)OC)C1c1ccc(NCc2ccccc2)c([N+](=O)[O-])c1,0% (inactive)

row,SMILES,growth inhibition
1,C/C(=N/NC(=S)Nc1ccccc1Cl)c1ccccn1,3% (inactive)
2,Nc1ccccc1Sc1ccc(C(F)(F)F)cc1[N+](=O)[O-],-2% (inactive)
3,COc1ccc2nc(-c3ccc(Cl)cc3)[nH]c2c1,-8% (inactive)
4,Cc1c(C)c(C)c(C(=O)c2ccccc2C(=O)NCCSC(C)(C)C)c(C)c1C,53% (inactive)
5,COC(=O)C(=O)C(C(=O)Nc1cccc(C)c1C)C1Sc2ccccc2NC1=O (stereo not drawn),95% (active)
6,Cc1nc2c(O)c3c(c(O)c2nc1C)C1C=CC3CC1,22% (inactive)
7,C[C@]12CCC(=O)C=C1CC[C@@H]1[C@@H]2[C@@H](O)C[C@@]2(C)[C@H]1CC[C@]2(O)C(=O)COC(=O)CCC1CCCC1,49% (inactive)
8,CC(=O)OCCc1ccc(CCc2ccccc2)cc1,4% (inactive)
9,COc1cc2c(cc1OC)C(=O)C(C)(c1ccccc1)NC2 (stereo not drawn),10% (inactive)
10,CCCCCCC(/C=C/c1c(Cl)cccc1Cl)=N\O,-1% (inactive)
11,O=C1OC(c2ccc(O)cc2)=C(c2ccccc2)C1c1ccccc1 (stereo not drawn),4% (inactive)
12,c1cc[c]([Ge]([O]c2cccc3cccnc23)([c]2ccccc2)[c]2ccccc2)cc1,6% (inactive)
13,CCCCCCCCCCCCCCCCCCOP(=O)([O-])OCC[N+](C)(C)C,15% (inactive)
14,Cc1noc(NS(=O)(=O)c2ccc(NCc3c4ccccc4nc4cc(Cl)ccc34)cc2)c1C,1% (inactive)
15,CCC(=NCCCCCCN=C(CC)c1cc(C)cc([N+](=O)[O-])c1O)c1cc(C)cc([N+](=O)[O-])c1O.[Fe],-7% (inactive)
16,O=C(O)c1ccc([N+](=O)[O-])cc1.[Ag],99% (active)
17,O=C1C(=O)c2ccccc2C(O)=C1C(c1ccccc1)c1ccccc1,27% (inactive)
18,CC(=O)SC1C(=O)N(C)C(SC(C)=O)C(=O)N1C (stereo not drawn),-1% (inactive)
19,COc1ccc2c(c1)CN([C@@H](C)[C@H]1CC[C@H]3[C@@H]4CC[C@H]5C[C@@H](O)CC[C@]5(C)[C@H]4CC[C@]13C)CO2,95% (active)

# Same assay, conditions: S. cerevisiae cln2 rad14 strain, at 50.0 µM (retest, dose inferred, filed as 5.0), hits give high values
row,SMILES,growth inhibition
1,c1ccc2nc3ccccc3nc2c1,36% (inactive)
2,O=C(NCCCl)Nc1c2ccccc2nc2ccccc12,23% (inactive)
3,CC1=C2CCC3C(CCC4(C)C(C(C)CCCC(C)C)CCC34)C2(C)CCC1=O (stereo not drawn),3% (inactive)
4,Cc1cccc(Cl)c1NC(=O)/C=C/c1ccccc1,6% (inactive)
5,O=C1/C(=C/c2ccc(Cl)cc2)CSC/C1=C\c1ccc(Cl)cc1,34% (inactive)
6,CCOC(=O)c1c(N)sc2c1CCCCC2,-52% (inactive)
7,CC(C)NC(=O)O/N=C1\CCC2[C@@H]3CC=C4C[C@@H](OC(=O)NC(C)C)CC[C@]4(C)C3CC[C@]12C (stereo partly drawn),75% (active)
8,COc1ccc2c(c1)c(=O)c1c(NCCN(C)C)ccc3nnn2c31,37% (inactive)
9,CCCC(=O)N(C(=O)CCC)C1=C(Cl)C(=O)c2ccccc2C1=O,65% (inactive)
10,CN(C)C1C=CCC(c2ccccc2)C1[N+](=O)[O-] (stereo not drawn),70% (active)
11,CC(=O)NC1C(=O)CC(c2ccccc2)N(C)C1c1ccccc1 (stereo not drawn),0% (inactive)
12,CCCCC#CCCOC(=O)C#CCCCC,9% (inactive)
13,CC1C[C@]2(C)C(=S)Nc3ccccc3[C@@H]2Nc2ccccc21 (stereo partly drawn),60% (inactive)
14,O=[N+]([O-])/C=C/c1c[nH]c2c1ccc1ccccc12,93% (active)
15,CCC[CH2][Sn]([S][Sn]([CH2]CCC)([c]1ccccc1)[c]1ccccc1)([c]1ccccc1)[c]1ccccc1,83% (active)
16,CCN(CC)CCCCNc1ccc(Cl)cc1,-3% (inactive)
17,C[n+]1c(/C=C\c2ccccc2)sc2ccccc21,83% (active)
18,Cc1nnc2nc3c(nn12)c1ccccc1n3C,-44% (inactive)
19,CS(=O)c1cc(=O)c2ccccc2s1 (stereo not drawn),60% (inactive)
20,COC(=O)C1=C(C)NC(C)=C(C(=O)OC)C1c1ccc(NCc2ccccc2)c([N+](=O)[O-])c1,74% (active)

row,SMILES,growth inhibition
1,C/C(=N/NC(=S)Nc1ccccc1Cl)c1ccccn1,5% (inactive)
2,Nc1ccccc1Sc1ccc(C(F)(F)F)cc1[N+](=O)[O-],22% (inactive)
3,COc1ccc2nc(-c3ccc(Cl)cc3)[nH]c2c1,47% (inactive)
4,Cc1c(C)c(C)c(C(=O)c2ccccc2C(=O)NCCSC(C)(C)C)c(C)c1C,41% (inactive)
5,COC(=O)C(=O)C(C(=O)Nc1cccc(C)c1C)C1Sc2ccccc2NC1=O (stereo not drawn),95% (active)
6,Cc1nc2c(O)c3c(c(O)c2nc1C)C1C=CC3CC1,30% (inactive)
7,C[C@]12CCC(=O)C=C1CC[C@@H]1[C@@H]2[C@@H](O)C[C@@]2(C)[C@H]1CC[C@]2(O)C(=O)COC(=O)CCC1CCCC1,96% (active)
8,CC(=O)OCCc1ccc(CCc2ccccc2)cc1,-6% (inactive)
9,COc1cc2c(cc1OC)C(=O)C(C)(c1ccccc1)NC2 (stereo not drawn),56% (inactive)
10,CCCCCCC(/C=C/c1c(Cl)cccc1Cl)=N\O,12% (inactive)
11,O=C1OC(c2ccc(O)cc2)=C(c2ccccc2)C1c1ccccc1 (stereo not drawn),26% (inactive)
12,c1cc[c]([Ge]([O]c2cccc3cccnc23)([c]2ccccc2)[c]2ccccc2)cc1,6% (inactive)
13,CCCCCCCCCCCCCCCCCCOP(=O)([O-])OCC[N+](C)(C)C,89% (active)
14,Cc1noc(NS(=O)(=O)c2ccc(NCc3c4ccccc4nc4cc(Cl)ccc34)cc2)c1C,-3% (inactive)
15,CCC(=NCCCCCCN=C(CC)c1cc(C)cc([N+](=O)[O-])c1O)c1cc(C)cc([N+](=O)[O-])c1O.[Fe],49% (inactive)
16,O=C(O)c1ccc([N+](=O)[O-])cc1.[Ag],99% (active)
17,O=C1C(=O)c2ccccc2C(O)=C1C(c1ccccc1)c1ccccc1,83% (active)
18,CC(=O)SC1C(=O)N(C)C(SC(C)=O)C(=O)N1C (stereo not drawn),0% (inactive)
19,COc1ccc2c(c1)CN([C@@H](C)[C@H]1CC[C@H]3[C@@H]4CC[C@H]5C[C@@H](O)CC[C@]5(C)[C@H]4CC[C@]13C)CO2,99% (active)
